In PubChem BioAssay AID504834 (National Center for Advancing Translational Sciences (NCATS), 2011) one finds Potency and activity change, negative = inhibition data, which are given here for 66 compounds.

Hit rate of the full screen: of about 320,000 compounds, about 22,000 (6.9%) were called active. Inconclusive results (about 27%) are left out. The entries come from a sample that favours actives as a whole. Entries that show only a call come without a potency. A number with no mark means an inactive call. The call rests on the fitted dose curve; in most records, active means well fitted inhibition curve with a large enough effect; inconclusive means small, poorly fitted or top-dose-only effect, or another doubt; inactive means no such curve, though single readings can be large or run the other way.
Potency means the concentration at half of the fitted maximal effect.

This assay can be described thus: Primary qHTS for delayed death inhibitors of the malarial parasite plastid, 96 hour incubation. The following applies: P. falciparum luciferase reporter growth; series mostly up to 28.7 µM. A digest of the protocol: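 Two parasite generations (96 h, 37 C, 5% CO2) of compound exposure in infected erythrocytes (0.05% parasitemia, 2% hematocrit). Luciferase-reporter P. falciparum; decreased luminescence indicates inhibited growth, aimed at apicoplast-acting delayed death.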
For orientation: qHTS replaces the single test concentration by a dilution series.
`O=C(NCCCN1CCCCC1)C1CC(=O)N(CCc2ccccc2)C1` (stereo unspecified): the Potency result is “inactive”.
Still for that read-out and setting: next, `O=S(=O)(NCCNS(=O)(=O)c1ccccc1)c1ccccc1`: “inactive”; `CN(Cc1cccc2ncccc12)C(=O)CC1C(=O)NCCN1Cc1ccc(F)cc1` (stereo unspecified): 13.1 µM (active).
On the same count and under the same terms, next, `COc1ccc(C(CC(=O)N2CCN(c3ccccc3)CC2)c2c(O)cc(OC)cc2OC)cc1` (stereo unspecified): 11.7 µM (active).
Consider `Cc1nc(/N=C(\N)NC(=O)NC2CCCCC2)nc2ccccc12`, for which the Potency was 3.29 µM (active).
As to `O=C(COC(=O)c1ccc(N2CCCC2=O)cc1)c1ccc(OC(F)F)cc1`, the Potency entry is “inactive”.
Same read-out and setting: next, `O=C(c1cc2ccccc2o1)N1CCN(S(=O)(=O)c2ccc(Cl)s2)CC1`: 11.7 µM (active).
Turning to `Cc1ccc(S(=O)(=O)N2CCN(C(=O)N3CCOCC3)CC2)c(C)c1`, the Potency entry was “inactive”.
Turning to `CCCC(O)(CCC)C(=O)NN(C(=O)CCl)c1cccc(C)c1`, the Potency was 1.04 µM (active).
For `Cc1cc(C)c2[nH]c(=O)c(C(c3nnnn3Cc3ccc4c(c3)OCO4)N3CCCC3)cc2c1` (stereo unspecified), the Potency result is “inactive”.
Still for that read-out and setting: then `COc1ccc(N=Nc2ccc(O)c(P(=O)(c3ccccc3)c3ccccc3)c2)cc1`, with “inactive”; and `CC1CCN(C(=O)c2ccc(S(=O)(=O)Cc3cc(F)ccc3F)c([N+](=O)[O-])c2)CC1`, with 10.4 µM (active).
As for `O=C(Nc1ccnn1C1CCN(Cc2cccc(OCCO)c2)CC1)C1CCCC1`, the Potency entry is “inactive”.
For `Cc1cc(/C=N/NC(=O)c2cccnc2)c(C)n1CC(C)C`, the activity change, negative = inhibition is 33.1% [at 5.75 µM].
On to `O=C(COC(=O)c1ccccc1Cl)NC1CCCCCCC1`, for which the Potency result was “inactive”.
The same measure, in the same setting: then `CCOC(=O)C1CCN(C(=O)CSc2cc(=O)n(C)c3ccccc23)CC1`, with 2.33 µM (active); and `COc1ccc(N2C(=O)NC(NS(=O)(=O)c3ccc(Cl)cc3)(C(F)(F)F)C2=O)cc1` (stereo unspecified), with “inactive”.
Consider `Cc1ccsc1C(=O)NCCc1ccco1`, for which the Potency entry was “inactive”.
Same read-out and setting: next, `COc1cc(-c2cc(C(=O)OCC(=O)Nc3ccc4c(c3)OCO4)c3ccccc3n2)cc(OC)c1OC`: “inactive”; `O=C(NCc1ccccc1Cl)c1ccc2c(=O)n(CC3CCCO3)c(=S)[nH]c2c1` (stereo unspecified): “inactive”.
On the same count and under the same terms, then `O=[N+]([O-])c1ccccc1Nc1ccc(O)cc1`, with “inactive”.
For `CCOc1ccc(N(C)Cc2cc(=O)oc3ccc(OC)cc23)cc1`, the Potency entry is “inactive”.
The same measure, in the same setting: next, `COc1ccccc1CNS(=O)(=O)c1cc2c3c(c1)CCC(=O)N3CCC2`: “inactive”.
Same read-out and setting: next, `Cc1ccc(C(=O)NNc2ncnc3ccccc23)cc1`: “inactive”; `COc1cc(/C=C/CO)cc(OC)c1O[C@@H]1O[C@H](CO)[C@@H](O)[C@H](O)[C@H]1O`: “inactive”.
`C[N+]1(C)CCOC(O)(c2ccc(-c3ccc(C4(O)C[N+](C)(C)CCO4)cc3)cc2)C1` (stereo unspecified): the Potency is 5.86 µM (active).
For the compound `Cc1ccc(C(=O)N2CCN(C3CCCCC3)CC2)s1`, the Potency entry is “inactive”.
The same measure, in the same setting: next, `O=C(CCCN=C1NS(=O)(=O)c2ccccc21)OCC(=O)c1ccc(F)c(F)c1`: “inactive”; `CCCCN1CCNC1=S`: “inactive”; `Cc1cc(C)cc(NC(=S)NC2CC3CCCC(C2)N3Cc2cccs2)c1` (stereo unspecified): 2.33 µM (active).
On to `NC1=C([N+](=O)[O-])C(c2ccccc2)C2=C(CCCC2=O)O1` (stereo unspecified), for which the Potency result was “inactive”.
With `COC(=O)c1ccc(OC(=O)c2cnccn2)cc1`, the Potency entry is “inactive”.
`COc1ccccc1C(=O)NN1C(=O)C2C3C=CC(O3)C2C1=O` (stereo unspecified): the Potency result is “inactive”.
For `CCCCN1Cc2c(nc3cc(-c4ccccc4)[nH]n3c2=O)C1=O`, the Potency result was “inactive”.
As for `O=C(Nc1ccc2c(c1)CCC2)c1cccc(S(=O)(=O)Nc2ccccc2Cl)c1`, the Potency result is “inactive”.
Still for that read-out and setting: then `Cc1cc(C(=O)NNC(=O)c2ccccc2O)c(C)o1`, with “inactive”; and `Cc1ccccc1CCN(CC(=O)NC1CCCCC1)C(=O)c1csnn1`, with 11.7 µM (active); and `N#CC1=C(N)OC2=C(C(=O)CCC2)C1C1CC=CCC1` (stereo unspecified), with “inactive”.
On to `COCCN1C(=O)N[C@@H](c2ccccc2)C(C(=O)OC)=C1C`, for which the Potency result was “inactive”.
Turning to `CSc1nc2ccc(S(=O)(=O)N3CCc4ccccc43)cc2s1`, the Potency entry is “inactive”.
Still for that read-out and setting: next, `CCOC(=O)c1c(S(=O)(=O)NCC(=O)Nc2ccc(C)cc2)c(C)n(C)c1C`: “inactive”.
Same read-out and setting: then `C=CCOc1ccc(/C=C2/C(=O)ON=C2C)cc1OCC`, with “inactive”; and `Cc1cc2nc3n(c2cc1C)CC1CC(C(=O)NCCC(C)C)N(C)C31` (stereo unspecified), with “inactive”.
On the same count and under the same terms, next, `Cc1cc(=O)[nH]c(N/N=C/c2ccc3c(c2)OCCO3)n1`: “inactive”.
With `CCc1cccc(NC(=S)N(CCN(C)C)C2CCN(C(C)C)CC2)c1`, the Potency result is “inactive”.
For the compound `Cn1c(C(=O)N2CCCC(C(=O)NCc3ccccc3)C2)cc2sccc21` (stereo unspecified), the Potency entry was “inactive”.
Turning to `Cc1cc(NC(=O)CCC(=O)N(Cc2ccccc2)C(C(=O)NC2CCCC2)c2ccc(C)o2)no1` (stereo unspecified), the Potency entry is “inactive”.
On the same count and under the same terms, next, `Cc1ccc2c(c1)N(CC(=O)NCC1CCCO1)C(=O)CO2` (stereo unspecified): 7.38 µM (active); `CN(C)S(=O)(=O)c1ccc(NC(=O)N2CCOCC2)cc1`: “inactive”; `CC(=O)NC1C(OCc2ccccc2)OC(COC(C)=O)C(OC(C)=O)C1OC(C)=O` (stereo unspecified): “inactive”.
In the case of `COc1ccc(N(CC(=O)N2CCCCCC2)S(=O)(=O)c2ccccc2)cc1`, the Potency result was “inactive”.
For `COc1cccc(CNC(=O)C2CC(=O)N(C3CCCCCCC3)C2)c1` (stereo unspecified), the Potency result is “inactive”.
Regarding `O=C(c1cc(COc2ccc(F)c(F)c2)on1)N1CCOCC1`, the Potency result is “inactive”.
`Cc1ccccc1Nc1nc(-c2cccnc2)cs1`: the Potency result is “inactive”.
Take `COc1ccc(C2C(C#N)=C(N)N(c3ncn[nH]3)C3=C2C(=O)CCC3)cc1` (stereo unspecified): the Potency entry is “inactive”.
On to `CN(CC(=O)Nc1ccccc1C(F)(F)F)C(=O)Cc1ccccc1F`, for which the Potency result was “inactive”.
For the compound `CC1CCCCC1NC(=O)COC(=O)Cc1ccc(Br)cc1` (stereo unspecified), the Potency result is “inactive”.
As for `O=C1CCCN1C(=O)COc1ccc([N+](=O)[O-])cc1`, the Potency result was “inactive”.
The same measure, in the same setting: next, `CCC(C)[C@H]1COCCS(=O)(=O)N1Cc1ccc(C)cc1` (stereo partly specified): “inactive”; `COc1cccc(CNC(=O)c2nnn(CC(=O)Nc3cc(C)ccc3C)c2N)c1`: 11.7 µM (active); `CN1C2CCC1CC(NC(=O)c1ccc([N+](=O)[O-])cc1)C2` (stereo unspecified): “inactive”.
Still for that read-out and setting: then `CCOc1ccc(N/C(N)=N/c2nc(C)c(C)c(=O)[nH]2)cc1`, with “inactive”.
The same measure, in the same setting: next, `COCCNC(=O)C1CCN(C(=O)C2CC(=O)N(c3ccc(C)cc3)C2)CC1` (stereo unspecified): “inactive”; `N#CCCN1CCN(S(=O)(=O)c2ccc(S(=O)(=O)NC3CCCCC3)cc2)CC1`: 8.28 µM (active).
`S=C(Nc1ccc(Br)cc1)NC1CCN(Cc2ccccc2)CC1`: the Potency result is “inactive”.
On the same count and under the same terms, next, `O=C(CN1CCC(O)(c2ccccc2)CC1)Nc1ccc2c(c1)OCCO2`: “inactive”.
